Measurements reported in publication PMC5540273 (PLoS ONE, 2017).

Columns and labels:
Settings in all cases: concentration: 1 μM, replicates: in singlicate; n = 1
[1] = test system: T1, PKAC-beta
T1 construct: gene PRKACB

[2] = test system: PKMYT1
[3] = test system: PKN1
[4] = test system: PKN2
[5] = test system: PLK1
[6] = test system: PLK2
[7] = test system: PLK3
[8] = test system: PLK4
[9] = test system: PRKCD
[10] = test system: PRKCE
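Further: KINOMEscan kinase panel screen.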

Structure (SMILES) | %Inh [1] [%] | %Inh [2] [%] | %Inh [3] [%] | %Inh [4] [%] | %Inh [5] [%] | %Inh [6] [%] | %Inh [7] [%] | %Inh [8] [%] | %Inh [9] [%] | %Inh [10] [%]
Fc1ccc(-c2nc[nH]c2-c2ccncc2)cc1 [SB-217360] | 0 | 9 | 0 | 0 | 9 | 21 | 36 | 4 | 8 | 0
Cc1nccc(-c2c(-c3ccc(F)cc3)ncn2CCCN2CCOCC2)n1.Cl [SB-282975] | 0 | 0 | 19 | 1 | 44 | 21 | 5 | 3 | 31 | 11
COc1ccc(Nc2nccc(NCCNC(=O)Nc3cc(C)ccc3C)n2)cc1 [GSK1379899] | 0 | 2 | 30 | 0 | 0 | 0 | 0 | 0 | 10 | 0
CNc1nc(-c2ccc3c(N)n[nH]c3c2)cc(N2C[C@@H](C(=O)NC3CCCCC3)OC[C@H]2C)n1 [GSK2375584] | 10 | 0 | 29 | 0 | 3 | 0 | 1 | 1 | 8 | 8
